Shown are actives, neighbours in structure and some others; about 19% of the full set was active somewhere.
TDP1 cell CPT: DT40-hTDP1 cell growth loss with CPT. 420,000 tested, 12% active. Potency, µM (highest dose often 46.2 µM), inactives show at the top dose activity change, negative = growth inhibition, most hits filed as inhibitors. chicken DT40 Tdp1-/-;hTDP1 cells + 20 nM CPT, ATP luminescence, 48 h; further: potency means the concentration at half of the fitted maximal effect; nearly all actives have a fitted effect of over 55% in size
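Chicken DT40 Tdp1-/- cells complemented with human TDP1, 400 cells/well, exposed to compounds plus 20 nM camptothecin for at least 48 h at 37 C; viability read as ATP content by CellTiter-Glo luminescence.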
HT1080NT lethal: kills 2HG-producing HT-1080-NT fibrosarcoma cells; HT-1080-NT fibrosarcoma viability, CellTiter-Glo ATP luminescence, 48 h; Potency, µM (doses to about 46.1 µM), for the others: at the highest dose activity, negative = less viability, most hits filed as cytotoxic; 360,000 tested, 1.6% active;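 further: NT is the 2HG producing partner of a matched IDH1 knockdown line; potency means the concentration at half of the fitted maximal effect; 0% = DMSO-treated cells and -100% = media-only wells without cells; nearly all actives have a fitted effect of over 55% in size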
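A 48-hour cytotoxicity screen used HT-1080-NT cells plated 2 hours before compound delivery. ATP-based CellTiter-Glo luminescence measured viability, normalized to DMSO and no-cell controls.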
DT40 TDP1 no CPT: qHTS for Inhibitors of human tyrosyl-DNA phosphodiesterase 1 (TDP1): qHTS in cells in absence of CPT; 420,000 tested, 15% active; Potency, µM (series often up to 46.2 µM), inactives show at the highest dose activity change, negative = growth inhibition, most hits filed as inhibitors; DT40 Tdp1-/- hTDP1 cells, no CPT, ATP luminescence, 48 h; further: potency means the concentration at half of the fitted maximal effect; nearly all actives have a fitted effect of over 55% in size
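Stably hTDP1-transfected Tdp1-null chicken DT40 cells were treated with library compounds minus camptothecin and grown for at least 48 hr at 37 °C, after which cellular ATP was quantified by luminescence.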
IL-1B inflam inh: blocks inflammasome-driven IL-1 beta release; THP-1 LPS/ATP IL-1B secretion, AlphaLISA, 16 h; stronger effect = lower value; activity change, % at 57.5 µM; 360,000 tested, 4.7% active; in the data active means activity change below about -50%; inconclusive means mostly about -30% to -49%
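Secreted IL-1B measured by AlphaLISA bead assay after 16 h compound exposure of THP-1 cells; compounds (final up to 57.5 uM) added 1 h before LPS (250 ng/mL) and ATP (1.25 mM) stimulation; lower signal means less secretion.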
ELG1 DNA repair: ELG1-dependent DNA repair inhibition. 330,000 tested, 2.3% active. Potency, µM (doses to about 46.1 µM), without a hit: at the highest dose activity change, negative = inhibition, actives largely listed as inhibitors. AID 504467. HEK293T ELG1-luciferase reporter, luminescence, 16 h; DNA damage induced by 5-fluorouridine; further: potency means the concentration at half of the fitted maximal effect; nearly all actives have a fitted effect of over 55% in size
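Quantitative HTS, concentration-response format. 2,000 cells/well co-treated with 5-fluorouridine and compound, 16 hr in 5% CO2 at 37 °C; ONE-Glo luminescence read after 30 min.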
HT1080 IDH1KD tx: kills HT-1080 cells with IDH1 knockdown | HT-1080 IDH1 knockdown viability, ATP luminescence, 48 h | Potency, µM (titrated, usually from 46.1 µM), for the others: top-dose activity, negative = toxicity, hits mostly cytotoxic | 360,000 tested, 2% active | AID 686971;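 further: potency means the concentration at half of the fitted maximal effect; 0% = DMSO wells and -100% = cell-free medium wells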
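Cytotoxicity counter-line: IDH1KD HT-1080, 48 h, CellTiter-Glo. Curves classed by r2, magnitude and activity.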
An asterisk follows results filed as active; ? = inconclusive; / = no result given; [ ] = remark or other dose. Unless noted, the call rests on the fitted dose curve; in most records, active means well fitted curve in the direction sought with a large enough effect; inconclusive means small, poorly fitted or top-dose-only effect, or another doubt; inactive means no such curve, though single readings can be large; an effect the other way counts as inactive or inconclusive. Unless noted, on the % scale 0 is the no-effect control and ±100 the full control effect.

SMILES	TDP1 cell CPT	HT1080NT lethal	DT40 TDP1 no CPT	IL-1B inflam inh	ELG1 DNA repair	HT1080 IDH1KD tx
Cc1[nH]c2ccccc2c1C(=O)C(C)Sc1nc2ccccc2c(=O)n1Cc1cccnc1 (stereo not given)	7.9µM*	/	11µM*	/	/	/
c1ccc2c(-c3cccc4nccn34)cncc2c1	?	1%	?	-4	/	-8%
Cc1ccc(C)c(N2CCN(C(=O)Cn3c(=O)c4cccn4c4ccc(F)cc43)CC2)c1	-10%	/	-21%	/	/	/
CCCOc1cc(C)c(S(=O)(=O)NC2CC(C)(C)NC(C)(C)C2)cc1C	?	-14%	?	?	-12%	-26%
CC(=O)Nc1ccc(N=Cc2c(O)c(C(=O)Nc3ccccc3)cc3ccccc23)cc1	?	-28%	16µM*	57	?	?
CCOC(=O)c1[nH]c(Cc2[nH]c(C(=O)OCC)c(C)c2CCC(=O)OC)c(CCC(=O)OC)c1C	?	-23%	?	-1	18µM*	-25%
CC1CN(C(=O)c2cccc(S(=O)(=O)N3CCN(c4ccccc4)CC3)c2)CC(C)O1 (stereo not given)	15µM*	9%	?	40	-7%	2%
COc1ccc(-c2nc(N)n(C(=O)c3cccs3)n2)cc1	0%	6%	1%	12	19%	-6%
CCNC(=O)c1c(NC(=O)Cc2coc3ccc(CC)cc23)sc2c1CCCC2	-18%	/	-7%	/	/	/
COc1cccc(-c2ccc(NC(=O)C3CCCN(CCCn4nc(C)cc4C)C3)cc2)c1 (stereo not given)	18µM*	?	?	-4	?	?
C/C(=N\Nc1cc(N2CCCCC2)nc(C)n1)c1ccc(Br)cc1	13µM*	?	5.8µM*	-51*	16µM*	?
COc1ccc(Cn2c(=O)[nH]c3cc(C(=O)N4CCN(c5ccccc5)CC4)ccc3c2=O)cc1	-8%	18%	?	20	8%	8%
COc1ccc(C(=O)NCC(c2cccs2)S(=O)(=O)c2cccs2)cc1 (stereo not given)	?	/	16µM*	/	/	/
Cc1cc(C)cc(-n2c3nc4ccccc4nc3c3c(=O)n(Cc4ccco4)cnc32)c1	23µM*	-1%	12µM*	-18	-8%	2%
COc1ccc(S(=O)(=O)N2CCC(C)CC2)cc1N(C)S(=O)(=O)c1ccccc1	?	6%	?	-1	-14%	6%
O=C(c1ccccc1)c1ncc[nH]1	8%	21%	4%	16	?	25%
COc1ccc(C2Nc3cccc4cccc(c34)N2)cc1Br	?	-20%	?	19	8%	-6%
COc1ccc(/C=N/N2CCN(c3ccccc3)CC2)cc1Br	-19%	5%	17%	-55*	-2%	17%
O=C(Nc1ccc(F)cc1F)c1cc(-c2ccco2)nc2ccccc12	?	-6%	16µM*	1	-16%	-5%
O=C(c1cccc(S(=O)(=O)N2CCCC2)c1)N1CCN(c2ccccc2)CC1	?	?	?	13	?	?
COc1ccccc1CN1CCC2(CC1)CCN(C(=O)c1cc(C(F)(F)F)cc(C(F)(F)F)c1)CC2	?	/	21µM*	/	/	/
CC(C)Cn1c(=O)c2ccccc2n2c(CCC(=O)NC3CCN(Cc4ccccc4)CC3)nnc12	6%	12%	1%	-11	-2%	21%
CC(C)Cn1c(=O)c2ccccc2n2c(CCC(=O)N3CCN(c4ccccc4F)CC3)nnc12	23µM*	/	23µM*	/	/	/
COc1cc(OC)cc(C(=O)NCC2CCCN(Cc3ccc(SC)cc3)C2)c1 (stereo not given)	?	-6%	16µM*	?	-11%	-2%
CCOC(=O)C1=C[C@@H](c2ccccc2)N(S(=O)(=O)c2ccc(C)cc2)[C@H]1c1ccc(F)cc1	?	8%	?	6	/	-1%
SMILES	TDP1 cell CPT	HT1080NT lethal	DT40 TDP1 no CPT	IL-1B inflam inh	ELG1 DNA repair	HT1080 IDH1KD tx
CON(C)C(=O)CC(CN(Cc1ccccc1)C(=O)OC(C)(C)C)c1ccc(Cl)cc1 (stereo not given)	23µM*	-24%	?	-61*	?	-26%
CC1Cc2ccccc2N1S(=O)(=O)c1cccc(C(=O)N2CCN(c3ncccn3)CC2)c1 (stereo not given)	?	-29%	?	-66*	19%	?
N[C@H]1C(O)O[C@H](CO)[C@@H](O)[C@@H]1O (stereo not given in full)	-5%	14%	3%	16	16%	10%
Cc1ccc(S(=O)(=O)N2CCN(C(=O)c3ccc(S(=O)(=O)N4CCCC4)cc3)CC2)cc1	-6%	6%	11%	-11	?	3%
CN1CCN(C(=O)c2ccc(Cl)c(S(=O)(=O)N3CCCCC3)c2)CC1	-15%	0%	-12%	23	-17%	-13%
COc1ccccc1NS(=O)(=O)c1cc(NC(=O)c2ccncc2)ccc1N1CCOCC1	12µM*	2%	12µM*	31	24%	1%
COc1cnc(-c2ccccn2)[nH]c1=O	23%	3%	2%	-2	?	20%
Cc1cccc(OCC(=O)N(Cc2sccc2C)C2CCS(=O)(=O)C2)c1 (stereo not given)	3%	/	?	/	/	/
CCOc1ccc(-c2cc3c(=O)n(CC(=O)NCc4ccccc4)ccn3n2)cc1	?	/	-16%	/	/	/
CCCc1nc2sc3c(=O)n(N)cnc3c2c2c1COC(C)(C)C2	/	/	/	/	1%	/
CCN(CC)CCCN(C(=O)c1ccc(OC)cc1)c1nc(-c2ccc(OC)cc2)cs1	?	23µM*	?	/	?	15µM*
CN(C)CCCN(C(=O)c1cc2cc([N+](=O)[O-])ccc2s1)c1nc2cc3c(cc2s1)OCCO3	1.3µM*	?	2.3µM*	0	?	?
COc1ccccc1N1CCN(C(=O)c2sc3ncn(CC(=O)N4CCC(C)CC4)c(=O)c3c2C)CC1	?	-22%	1.8µM*	19	-1%	-13%
Cc1cc(C(=O)COc2ccc(C#N)cc2)c(C)n1C1CC1	?	-6%	18µM*	-17	-25%	4%

Screens deposited in PubChem BioAssay by National Center for Advancing Translational Sciences (NCATS).
